IL1B secr inh: inhibitors of inflammasome signaling (IL-1 beta secretion); THP-1 LPS/ATP IL-1B secretion, AlphaLISA, 16 h; active compounds read low; activity change, % at 57.5 µM; 4.7% of 360,000 active; in the data active = activity change below about -50%; inconclusive = mostly about -30% to -49%
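Secreted IL-1B measured by AlphaLISA bead assay after 16 h compound exposure of THP-1 cells; compounds (final up to 57.5 uM) added 1 h before LPS (250 ng/mL) and ATP (1.25 mM) stimulation; lower signal means less secretion.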
KB-3-1 tox: kills parental KB-3-1 adenocarcinoma cells; KB-3-1 viability, CellTiter-Glo ATP luminescence, 72 h; AID 1347075; 1.4% of 400,000 active; Potency, µM (doses to about 46.1 µM), most hits filed as cytotoxic; note: nearly all actives have a fitted effect of over 60% in size
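Screening of KB-3-1 cells (DMEM, 10% FBS, phenol-red free) ran from lowest to highest compound concentration; after 72 h at 37 °C viability was read luminescently and curves fitted.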
MCF10A rereplic: DNA re-replication induction in MCF 10a cells; MCF 10A DNA re-replication, Hoechst nuclear intensity, 48 h; Potency, µM (doses to about 46.1 µM), hits mostly activators; 2.9% of 350,000 active; note: nearly all actives have a fitted effect of over 50% in size
KB-V1 MDR tox: KB-V1 MDR subline cytotoxicity. AID 1347076. Potency, µM (highest dose often 46.1 µM), hits mostly cytotoxic. KB-V1 MDR cells viability, CellTiter-Glo, 72 h. 3.4% of 400,000 active; note: nearly all actives have a fitted effect of over 60% in size
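Potencies derive from concentration-effect curves fitted to normalized luminescence (CellTiter-Glo) of KB-V1 cells treated for 72 h at 37 degrees C in phenol-red-free DMEM containing 10% FBS.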
SW480 rereplic: DNA re-replication induction in SW480 cells. SW480 DNA re-replication, Hoechst DNA content imaging, 48 h. Potency, µM (top dose mostly 46.1 µM), usual class: activators. 1.8% of 340,000 active; note: nearly all actives have a fitted effect of over 55% in size
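Readout is total intensity of Hoechst-stained nuclei, excited at 405 nm and collected at 500-530 nm. Compound treatment lasted 48 hr at 37 C in 5% CO2 before staining.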
A number is an active result; n = inactive; u = inconclusive; x = no result shown; ! = a repeat was not active; [ ] = dose if it differs, or a comment. The list is not random: actives were taken first. Their share in the collection is about 9.9%. Unless noted, calls come from the whole dose curve; as a rule, active = well fitted curve in the direction sought with a large enough effect; inconclusive = small, poorly fitted or top-dose-only effect, or another doubt; inactive = no such curve, though single readings can be large; an effect the other way counts as inactive or inconclusive.

SMILES | IL1B secr inh | KB-3-1 tox | MCF10A rereplic | KB-V1 MDR tox | SW480 rereplic
O=C(Nc1nnc(-c2ccccc2Cl)o1)c1nc2ccccc2s1 | n | u | u | u | n
CCC(=O)Oc1ccc(C(=O)Nc2ccc3c(c2)C(=O)N(C2CCCCC2)C3=O)cc1 | n | u | 23µM | u | u
O=C1Cc2cc(S(=O)(=O)N3CCN(c4ccc([N+](=O)[O-])cc4)CC3)ccc2N1 | x | n | x | n | x
Brc1cccc2sc(N3CCCC3)nc12 | n | n | n | n | n
Cc1c(Cl)cccc1NC(=O)CCN1C(=O)C2CC=CCC2C1=O (stereo unspecified) | n | n | n | n | n
Cn1c(-c2ccc3ccccc3n2)nc2cnccc21 | n | n | n | 10µM | n
CC(C)N(C(=O)Cn1c(SCC(=O)NCc2ccc3c(c2)OCO3)nc2ccccc21)C(C)C | n | n | u | n | n
O=C(Cn1cnc2c(cnn2-c2ccc(Cl)cc2)c1=O)N1CCN(c2ccccc2)CC1 | n | n | n | 5.2µM | n
Oc1ccc(CNc2ccccc2F)c2cccnc12 | n | 21µM! | u | u | u
COc1cc(CN2CCCC(C(=O)c3ccc4c5c(cccc35)CC4)C2)cc(OC)c1O (stereo unspecified) | n | u | 20.6µM | n | u
FC(F)(F)c1ccc(NC(=S)NCc2ccccc2)cc1 | -62 | n | u | u | n
O=C(O/N=C\c1ccc(N2CCCCC2)c([N+](=O)[O-])c1)c1cccc(Cl)c1 | n | u | n | u | n
CCOc1cc(/C=N\NC(=O)c2c(C)nc3ccccn23)ccc1O | n | n | u | n | n
Cc1nc2c(sc(=S)n2Cc2ccco2)c(=O)n1CC(=O)Nc1cc(F)ccc1F | n | n | 23µM | n | n
Cc1cc(C)nc(NN=C(c2ccccc2)c2ccccc2)n1 | n | n | u | n | 10µM
Cc1cccc(C2=NN(c3ccc(Br)cc3)[C@@H](C(=O)N3CCOC3=O)[C@@H]2c2ccccc2)c1 | n | n | 1.46µM | n | u
Cc1cc(S(=O)(=O)N2CCN(c3ccc(F)cc3)CC2)ccc1-n1cnnn1 | n | n | n | n | n
S=C(NCc1ccccc1)NCc1ccccc1 | n | n | u | n | 21µM
Cc1ccc(O)c(C(=O)C=Cc2ccccc2)c1 | -101 | u | u | u | u
O=C(Nc1ccc(Cl)c(C(F)(F)F)c1)C1CCN(S(=O)(=O)c2cccc3nonc23)CC1 | x | n | x | n | x
CC(C)CC(=O)NC(=S)Nc1cc(C(F)(F)F)ccc1N1CCOCC1 | n | n | n | 18µM | u
Cc1ccccc1OCc1nnc(SCc2cc(=O)c3cc(F)ccc3[nH]2)n1C | x | 20.6µM | x | n | x
Cc1cc(-c2nnc3n2N=C(c2ccccc2)CS3)n[nH]1 | x | n | n | n | n
CCOc1cc(S(=O)(=O)n2cc(-c3ccc(F)cc3)c(N)n2)cc(OCC)c1OCC | n | u | n | 16µM | u
COc1ccc(-c2cc(C(=O)NCc3ccccc3)c3c(-c4ccccc4)[nH]nc3n2)cc1 | x | n | x | u | x
SMILES | IL1B secr inh | KB-3-1 tox | MCF10A rereplic | KB-V1 MDR tox | SW480 rereplic
COc1ccc(NC(=O)c2cnn(-c3ccc(C)c(C)c3)c2C2CCNCC2)cc1OC | x | n | x | n | x
O=C(/C=C/c1ccc(F)cc1)NC(=S)Nc1ccccc1C(=O)NC1CCCCC1 | n | n | u | 16.4µM | u
CCOC(=O)C1CCCN(CCC(=O)Nc2ccc(Br)cc2)C1 (stereo unspecified) | -60.0 | n | n | n | n
CCOC(=O)Cc1nnc(NC(=O)c2ccccc2OC)s1 | n | n | n | n | n
COC(=O)[C@@]1(Cc2ccc(F)cc2)[C@H]2c3cc(C(=O)N4CCCC4)n(CCc4ccc(O)c(O)c4)c3C[C@H]2CN1C(=O)c1ccccc1 | x | x | n | x | n
CCc1nc(Nc2ccc(N3CCN(C(C)=O)CC3)cc2)c2oc3ccccc3c2n1 | n | u | u | u | n
CN(CC(=O)Nc1ccc(F)cc1)C(=O)CSc1nnc(Cc2ccccc2)o1 | n | n | n | 16µM | n
Cc1noc(C)c1COc1ccccc1C(=O)NCc1ccco1 | n | n | n | n | n
CCOC(=O)C(=CNc1ccc2c(c1)c1ccccc1n2CC)C(=O)OCC | n | n | u | n | u
CCN(CC)S(=O)(=O)c1cc([N+](=O)[O-])ccc1NNC(=O)Nc1ccc(F)cc1 | n | u | 23µM | n | n
CC(=O)Cc1nsc(NC(=O)c2ccc(-c3cc(Cl)ccc3Cl)o2)n1 | n | u | u | u | u
Cc1cc(C(=S)N2CCOCC2)c(C)n1-c1ccc(Cl)cc1 | n | n | u | u | n
O=C(Nc1ccc(F)cc1)c1ccc(-n2cnnc2)cc1 | x | n | x | n | x
COc1ccc2nc(-c3ccco3)c(-c3ccco3)nc2c1 | n | n | u | u | u
CCCCn1nnnc1C1(C)CCC(=O)N1CCOc1ccccc1 (stereo unspecified) | n | n | x | u | x
CC1(C)Cc2nc3sc4c(=O)n(Cc5ccccc5)cnc4c3cc2CS1 | n | n | u | 8.2µM | n
Cc1cc(NC(=O)c2ccc(-c3ccc(F)c(Cl)c3)o2)no1 | n | n | u | n | n
CCc1ccc2nc(-c3cccc(C)c3)nc(SCC(=O)NCC3CCCO3)c2c1 (stereo unspecified) | n | n | n | 2.59µM | n
Cc1cc(N2CCOCC2)nc2ccc(NC(=O)CCC(=O)N3CCCCC3)cc12 | n | n | n | n | n
Cc1ccc(OCCCCN2CCCCC2)c(C)c1 | n | n | n | n | u
O=S(=O)(NCCc1ccccc1)c1ccc(Br)cc1 | n | n | n | n | n
Cc1ccc(NC(=O)c2cn(-c3ccccc3)nc2-c2ccccc2)cc1 | x | n | x | u | x
Cc1cc(C)nc(NN=CC2=C(N3CCOCC3)/C(=C/c3ccc(Cl)cc3)CC2)n1 | n | n | u | n | 21µM
CCOC(=O)N1CCN(C(=O)COc2cccc3c2CCN(Cc2cccc(C)c2)C3=O)CC1 | n | n | n | 18µM | n
COc1cc(NC(=O)C2CC(c3cccc(OC)c3OC)=NO2)cc(OC)c1OC (stereo unspecified) | n | u | 15.8µM | n | u
SMILES | IL1B secr inh | KB-3-1 tox | MCF10A rereplic | KB-V1 MDR tox | SW480 rereplic
O=S(Cc1ccc(Br)cc1)Cc1nnc(SCc2c(Cl)cccc2Cl)n1-c1ccccc1 (stereo unspecified) | n | n | u | 0.82µM | n
Cc1ccc(C(=O)C=Cc2cccc(C)c2)cc1 | n | n | 18µM | n | u
Cc1cc(N2CCN(C)CC2)nc2ccc(NC(=O)c3ccc(Br)o3)cc12 | n | u | n | u | n
Cc1c(C(=O)N(Cc2cccs2)C2CCS(=O)(=O)C2)oc2ccccc12 (stereo unspecified) | n | n | n | 6.51µM | n
COc1cc2[nH]c(=S)nc(NCC3CCCO3)c2cc1OC (stereo unspecified) | n | n | n | n | n
O=S(=O)(Nc1nc2ccccc2nc1N1CCN(c2ccccc2)CC1)c1ccc(F)cc1 | n | u | n | 5.2µM | n
